HT1080 IDH1KD tx: toxicity to HT-1080 IDH1 knockdown cells (counter line); AID 686971; HT-1080 IDH1 knockdown viability, ATP luminescence, 48 h; 360,000 tested, 2% active; Potency, µM (top dose mostly 46.1 µM), without a hit: at the top dose activity, negative = toxicity, hits mostly cytotoxic;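 further: 0% = DMSO wells and -100% = cell-free medium wells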
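HT-1080-IDH1KD cells (IDH1 knocked down), 750/well in RPMI with 5% FBS, treated with compound 48 h at 37 degrees C. Viability by CellTiter-Glo luminescence, normalised to DMSO and no-cell wells; concentration-response curves classed.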
HT1080NT lethal: kills 2HG-producing HT-1080-NT fibrosarcoma cells. HT-1080-NT fibrosarcoma viability, CellTiter-Glo ATP luminescence, 48 h. Potency, µM (titrated, usually from 46.1 µM), for the others: top-dose activity, negative = less viability, usual class: cytotoxic. 360,000 tested, 1.6% active. AID 686970;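 further: NT is the 2HG producing partner of a matched IDH1 knockdown line; 0% = DMSO-treated cells and -100% = media-only wells without cells; nearly all actives have a fitted effect of over 55% in size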
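750 cells/well, RPMI + 5% FBS; 2 h settle, compound pin-transfer, 48 h at 37 degrees C. CellTiter-Glo 10 min RT, luminescence. Normalized to DMSO and media-only wells.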
KB-V1 MDR tox: kills drug-selected multidrug resistant KB-V1 cells. KB-V1 MDR cells viability, CellTiter-Glo, 72 h. Potency, µM (top dose mostly 46.1 µM), usual class: cytotoxic. 400,000 tested, 3.4% active. AID 1347076; further: nearly all actives have a fitted effect of over 60% in size
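In this primary screen, KB-V1 cells overexpressing P-gp are incubated with library compounds (lowest to highest concentration) for 72 h at 37 degrees C before a luminescent ATP viability read.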
KB-3-1 cytotox: KB-3-1 parental cell cytotoxicity | AID 1347075 | Potency, µM (titrated, usually from 46.1 µM), usual class: cytotoxic | 400,000 tested, 1.4% active | KB-3-1 viability, CellTiter-Glo ATP luminescence, 72 h; further: nearly all actives have a fitted effect of over 60% in size
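KB-3-1 cells, DMEM (no phenol red) + 10% FBS; compound by pin transfer, 72 h, 37 °C. Readout: CellTiter-Glo luminescence after 10 min. Data normalized, curve-fitted.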
* = called active by the depositor; i = inactive; u = inconclusive; x = not tested or not shown; ! = not active in a repeat. This is a sample that favours compounds with a hit; in the whole collection about 5.7% have one here. The call rests on the fitted dose curve; in most records, active means well fitted curve in the direction sought with a large enough effect; inconclusive means small, poorly fitted or top-dose-only effect, or another doubt; inactive means no such curve, though single readings can be large; an effect the other way counts as inactive or inconclusive. Unless noted, on the % scale 0 is the no-effect control and ±100 the full control effect; potency means the concentration at half of the fitted maximal effect.

SMILES	HT1080 IDH1KD tx	HT1080NT lethal	KB-V1 MDR tox	KB-3-1 cytotox
Cc1ccc(NNC(=O)c2ccno2)cc1Cl	3.7µM*	u	i	i
Cc1ncc(CO)c(/C=N/NC(=O)c2cc(Br)ccc2O)c1O	u	u	i	i
CCOc1ccc2nc(NC(=O)CSc3ccc(Cl)cc3)sc2c1	-18%	-17%	u	i
COc1ccc(-c2cc(C#N)nc(Cl)n2)cc1	9.2µM*	7.3µM*	i	i
COc1ccc(-c2nc(NC(=O)C3CC(=O)N(c4ccc5c(c4)OCCO5)C3)sc2C)cc1 (stereo unspecified)	u	u	u	13µM*!
N#CCC(=O)Nc1ccc(C(=O)NNC(=S)NC2CCCCC2)cc1	0%	3%	i	i
CCOC(=O)c1sc(NC(=O)CCN2CCN(C)CC2)c(C(=O)OCC)c1C	u	21µM*	i	i
C[C@]12c3[nH]c4cc(-c5ccco5)ccc4c3CCN1C(=O)[C@@H](CC(=O)NCc1cccc(C(F)(F)F)c1)C[C@@H]2C(=O)N1CCCCC1	u	u	u	18µM*
COC(=O)c1cc2oc(C)cc2n1CC(=O)Nc1ccc(C(C)C)cc1	x	x	i	i
Cc1cccc(-n2ncc3c(NC(C)C)ncnc32)c1	-1%	-6%	i	i
Clc1ccc2nc(-c3ccc(Br)s3)cn2c1	-1%	u	18µM*	i
Cc1ccc(Cl)cc1N1CCN(CCCNC(=O)c2ccc3nc(N4CCCCC4)sc3c2)CC1	x	x	16µM*	u
Cc1ccc(S(=O)(=O)N(CC(=O)N=Nc2c(O)[nH]c3ccccc23)c2cccc(C)c2)cc1	13µM*	u	21µM*	21µM*
Cc1ccc(C(=O)/C=C/c2ccc3c(c2)OCCO3)c(O)c1	-19%	-18%	i	i
COc1ccc(/C=C/C(=O)c2ccc([N+](=O)[O-])o2)cc1	18µM*	u	u	18µM*
Cc1nc(N/N=C/c2ccccn2)sc1C	15µM*	13µM*	u	26µM*
c1ccc(-c2nc(NCC3CCCO3)c3oc4ccccc4c3n2)cc1 (stereo unspecified)	-4%	-15%	3.7µM*	i
Cc1ccc(NC(=O)c2oc3ccccc3c2NC(=O)C2CCCCC2)cc1	x	x	i	i
Cc1ccccc1-c1nc(CN2CCC(C(=O)NCCc3ccccc3)CC2)c(C)o1	x	x	i	i
COc1ccc(N2CCN(c3ccc(-c4nc(-c5ccccc5)no4)cc3[N+](=O)[O-])CC2)cc1	x	x	i	i
O=C(Nc1nc2ccccc2[nH]1)c1ccc(Cl)c([N+](=O)[O-])c1	3%	-5%	i	i
Cc1ccc(-c2nn(-c3ccccc3)cc2NC(=O)CCl)cc1	7.3µM*	5.2µM*	u	8.2µM*
Cc1ccc(Cl)cc1N1CCN(CCNC(=O)Nc2ccccc2Cl)CC1	x	x	i	i
COC(=O)C1=C(C)N(Cc2ccccc2)C(=NCc2cccc(Cl)c2)N[C@H]1c1cccc(F)c1	u	u	21µM*	u
CCOC(=O)c1ccc(NC(=S)Nc2cccc(C)n2)cc1	-1%	-2%	i	i
SMILES	HT1080 IDH1KD tx	HT1080NT lethal	KB-V1 MDR tox	KB-3-1 cytotox
COc1cccc(C2C=C(c3ccc(Br)s3)Nc3ncnn32)c1OC (stereo unspecified)	5%	6%	5.2µM*	u
Cc1cc(C(F)F)n2nc(C(=O)Nc3sc4c(c3C#N)CCC4)nc2n1	3%	7%	21µM*	i
CCOCCCNC(=O)/C(C#N)=C/c1cc(OC)c(O)c([N+](=O)[O-])c1	4.6µM*	6.5µM*	5.8µM*	7.3µM*
CCCN1CNc2c(c(=O)[nH]c(=S)n2CCc2cccs2)C1	24%	19%	x	x
CC1CCC(NC(=O)C2CCN(C(=O)Nc3ccccc3)CC2)CC1 (stereo unspecified)	-9%	0%	16µM*	i
Cc1cccc(C(=O)Nc2ccccc2C(=O)OCc2cc(=O)n3nc(C4CC4)sc3n2)c1	x	x	i	i
COCCn1c(SCc2cccc([N+](=O)[O-])c2)nc2ccccc2c1=O	u	-27%	12µM*	i
Clc1ccc(C(Cn2ccnc2)OCc2c(Cl)cccc2Cl)c(Cl)c1 (stereo unspecified)	u	16µM*	u	i
COc1cccc(-c2cnc3c(NC(C)=O)cc(-c4ccc(C(=O)N5CCOCC5)cc4)cn23)c1	21µM*	u	i	i
O=S(=O)(c1ccccc1)N1CCN(c2cc(-c3ccccc3)nc3ncnn23)CC1	3%	-1%	u	i
